# Source: PubChem BioAssay (NCI)
# About 83,000 compounds went through this panel and 20% of them were active in at least one assay; those are over-represented in the sample as a whole.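 Cells were grown in 96-well plates and exposed to the test compound at a single concentration for 48 hours; results are reported as percent growth, with values below 10 considered active.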 A number with no mark means an inactive call. Activity calls are given as the source filed them.
# Test system: MDA-MB-468 breast
# Test: NCI-60 one-dose screen, 48 h (100 = growth as untreated, 0 = no growth, -100 = all killed)
# Conditions: 10 µM unless noted
row,Structure (SMILES),growth
1,CNCCN(C)c1ccc(Nc2cc(NC3CC3)n3ncc(C#N)c3n2)cc1NC(C)=O,-54.5% (active)
2,COc1ccc(-c2nnc(SCC(=O)Nc3ccc(C(=O)/C=C/c4ccc(Cl)cc4)cc3)o2)cc1OC,99.4%
3,CN1CCN(CCCOc2ccc3nc(Nc4ccc(F)c(F)c4)ccc3c2)CC1,9.52% (active)
4,CC(Br)c1nc2ccccc2cc1C(N)=O (stereo not drawn),105%
5,O=C(CCCCNC(=O)c1nc(-c2ccccc2)n(-c2ccccc2)n1)NO,55.4%
6,Cc1ccc(-c2csc(N(C(=O)N3CCN(c4cc5c(cc4F)c(=O)c(C(=O)O)cn5C4CC4)CC3)c3ccccc3)n2)cc1,-6.73% (active)
7,CN(C)c1ccc(/C=C\c2cccc[n+]2C)cc1,4.18% (active)
8,COc1ccc(C(=O)/C=C/c2cc3ccccc3n3nnnc23)cc1,96.8%
9,CCC(C)[C@H]1O[C@]2(CC[C@@H]1C)C[C@@H]1C[C@@H](C/C=C(\C)[C@@H](OC3C[C@H](OC)C(O[C@H]4C[C@H](OC)[C@@H](O)[C@H](C)O4)[C@H](C)O3)[C@@H](C)/C=C/C=C3\CO[C@@H]4[C@H](O)C(C)=C[C@@H](C(=O)O1)[C@]34O)O2 (stereo partly drawn),10.5%
10,CCCCCCCCCCCC[S+](C)CC(=O)[O-] (stereo not drawn),-53.1% (active)
11,O=C(Cn1ccc2ccccc21)Nc1ccc(-c2nc3ccccc3s2)cc1,-50.2% (active)
12,O=C1/C(=C/N2N=C(c3ccc(Cl)cc3)CC2c2ccccc2O)SC(=S)N1c1cccc(C(F)(F)F)c1 (stereo not drawn),62.2%
13,COc1ccc(/C=C2/C(=O)Nc3cc(Cl)c(-c4csc(N)n4)cc32)cc1,0.87% (active)
